From PubChem BioAssay
Activity calls are given as the source filed them.

Legend:
[1] = small molecules captured by biotinylated probe aFSTL3 – biochemical, small-molecule microarray, fluorescence 635/667, stem cell growth factor project, primary screen (AID 1064); conditions: higher = more signal;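 note: measures binding of the biotinylated anti-FSTL3 antibody to printed compounds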
[2] = binders from COS7 lysate, DM2A8 probe, primary screen, torsin A project, cell lysate, small-molecule microarray, fluorescence 635/667 (AID 1065); conditions: higher = more signal, COS7 lysate expressing mutant human TOR1A
[3] = small molecules captured by biotinylated probe aFGF2 – biochemical, small-molecule microarray, fluorescence 635/667, stem cell growth factor project, primary screen (AID 1067); conditions: higher = more signal;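 note: measures binding of biotinylated aFGF2 protein to printed compounds on slides; z-score merges feature fluorescence and signal-to-noise across triplicate slides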
[4] = small molecules captured by biotinylated probe aFGF10 – biochemical, small-molecule microarray, fluorescence 635/667, stem cell growth factor project, primary screen (AID 1071); conditions: higher = more signal;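 note: score merges 667 nm spot intensity and signal to noise from triplicate slides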
[5] = target: Neurogenic locus notch homolog protein 2 (Homo sapiens) (UniProt Q04721); test: small molecules binding Notch2 protein – biochemical, small-molecule microarray, 635 nm fluorescence, stem cell growth factors, primary screen (AID 1073); conditions: higher = more signal
Neurogenic locus notch homolog protein 2 (Homo sapiens), sequence (Q04721 whole entry, looked up, canonical isoform): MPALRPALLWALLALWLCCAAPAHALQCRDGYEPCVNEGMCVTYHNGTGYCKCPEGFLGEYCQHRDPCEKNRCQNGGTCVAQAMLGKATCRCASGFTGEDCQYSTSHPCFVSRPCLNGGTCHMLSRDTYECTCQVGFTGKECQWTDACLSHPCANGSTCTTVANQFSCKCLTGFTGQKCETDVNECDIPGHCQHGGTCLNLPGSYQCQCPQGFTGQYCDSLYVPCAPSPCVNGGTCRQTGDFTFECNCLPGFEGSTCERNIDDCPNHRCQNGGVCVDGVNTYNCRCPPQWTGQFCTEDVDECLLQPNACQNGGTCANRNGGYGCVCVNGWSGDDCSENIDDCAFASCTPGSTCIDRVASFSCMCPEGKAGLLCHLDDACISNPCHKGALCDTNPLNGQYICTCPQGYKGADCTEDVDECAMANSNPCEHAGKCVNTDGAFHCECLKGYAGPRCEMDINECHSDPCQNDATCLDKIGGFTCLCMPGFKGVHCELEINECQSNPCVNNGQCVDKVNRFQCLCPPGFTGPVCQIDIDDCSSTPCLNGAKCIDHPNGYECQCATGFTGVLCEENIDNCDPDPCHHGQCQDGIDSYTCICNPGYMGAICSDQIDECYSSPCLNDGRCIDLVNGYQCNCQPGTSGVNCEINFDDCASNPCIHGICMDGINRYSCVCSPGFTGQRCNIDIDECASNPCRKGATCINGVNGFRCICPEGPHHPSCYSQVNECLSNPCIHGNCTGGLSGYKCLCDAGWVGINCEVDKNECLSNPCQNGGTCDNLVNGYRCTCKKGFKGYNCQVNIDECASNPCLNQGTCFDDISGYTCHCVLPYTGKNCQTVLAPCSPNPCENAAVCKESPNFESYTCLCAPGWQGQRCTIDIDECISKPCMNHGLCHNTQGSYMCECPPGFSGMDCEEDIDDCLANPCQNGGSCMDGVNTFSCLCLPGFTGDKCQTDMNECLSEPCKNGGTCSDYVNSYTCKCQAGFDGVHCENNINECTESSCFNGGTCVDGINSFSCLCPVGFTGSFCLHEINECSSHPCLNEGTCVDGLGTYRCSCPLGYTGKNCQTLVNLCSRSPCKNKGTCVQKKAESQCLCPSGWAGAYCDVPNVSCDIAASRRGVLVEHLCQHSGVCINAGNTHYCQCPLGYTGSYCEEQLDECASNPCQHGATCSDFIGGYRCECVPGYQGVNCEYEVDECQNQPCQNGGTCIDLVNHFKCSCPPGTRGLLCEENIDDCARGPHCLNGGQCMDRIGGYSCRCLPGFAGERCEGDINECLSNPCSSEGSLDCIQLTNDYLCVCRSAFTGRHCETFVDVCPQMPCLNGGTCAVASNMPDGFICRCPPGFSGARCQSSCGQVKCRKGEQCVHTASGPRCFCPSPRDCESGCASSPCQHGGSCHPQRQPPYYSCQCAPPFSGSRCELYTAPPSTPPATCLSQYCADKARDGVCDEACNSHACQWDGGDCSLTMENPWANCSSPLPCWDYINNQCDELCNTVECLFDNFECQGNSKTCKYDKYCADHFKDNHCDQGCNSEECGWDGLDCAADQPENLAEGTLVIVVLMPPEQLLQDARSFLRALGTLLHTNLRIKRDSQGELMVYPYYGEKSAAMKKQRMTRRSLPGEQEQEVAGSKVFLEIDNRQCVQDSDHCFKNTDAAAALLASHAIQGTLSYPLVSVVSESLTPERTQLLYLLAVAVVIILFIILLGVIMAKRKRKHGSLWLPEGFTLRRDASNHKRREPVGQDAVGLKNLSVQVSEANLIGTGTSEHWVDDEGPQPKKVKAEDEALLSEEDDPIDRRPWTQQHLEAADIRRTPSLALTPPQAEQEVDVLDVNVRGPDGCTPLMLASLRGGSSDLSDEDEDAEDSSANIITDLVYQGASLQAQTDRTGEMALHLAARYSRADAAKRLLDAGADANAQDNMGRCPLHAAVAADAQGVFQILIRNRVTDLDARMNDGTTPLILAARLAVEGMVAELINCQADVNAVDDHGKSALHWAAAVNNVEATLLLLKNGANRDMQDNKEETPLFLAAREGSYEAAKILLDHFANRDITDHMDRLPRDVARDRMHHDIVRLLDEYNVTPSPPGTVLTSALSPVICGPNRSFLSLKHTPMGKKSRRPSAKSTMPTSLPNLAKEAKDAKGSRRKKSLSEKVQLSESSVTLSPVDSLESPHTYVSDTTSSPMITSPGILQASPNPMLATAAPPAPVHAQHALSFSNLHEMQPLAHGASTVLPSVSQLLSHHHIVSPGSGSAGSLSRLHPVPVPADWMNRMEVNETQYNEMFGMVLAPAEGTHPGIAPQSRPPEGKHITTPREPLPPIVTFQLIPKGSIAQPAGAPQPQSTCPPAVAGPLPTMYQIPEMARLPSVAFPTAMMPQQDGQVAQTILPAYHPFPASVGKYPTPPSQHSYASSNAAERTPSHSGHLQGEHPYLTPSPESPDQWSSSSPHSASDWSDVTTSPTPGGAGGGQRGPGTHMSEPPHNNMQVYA

[6] = target: Pro-neuregulin-1, membrane-bound isoform (Homo sapiens) (UniProt Q02297); test: small molecules binding neuregulin-1 protein – biochemical, small-molecule microarray, fluorescence 635/667, psychiatric disease protein project, primary screen (AID 1075); conditions: NRG1 binding, 635 nm fluorescence, higher = more signal;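 note: score combines 667 nm spot fluorescence with signal to noise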
[7] = tested on: Neuregulin-1 EGF-like domain; test: small molecules binding NRG1 EGF domain – biochemical, small-molecule microarray, 635 nm fluorescence, primary screen (AID 1081); conditions: higher = more signal;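 note: binding of the protein to compounds printed on small-molecule microarray slides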
[8] = FRG1 expression reporter modulators in myotubes – cell-based, C2C12 myotubes, firefly/Renilla luciferase, luminescence, FRG1 inhibition for FSHD, primary screen (AID 1084); conditions: FRG1 promoter luciferase, higher = more signal, called active from +8 up or from −8 down
[9] = small molecules captured by biotinylated probe aFST – biochemical, small-molecule microarray, fluorescence 635/667, stem cell growth factor project, primary screen (AID 1086); conditions: higher = more signal;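 note: score merges 667 nm fluorescence with signal-to-noise of each printed compound spot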
[10] = binders of probe aHhip on microarray, primary screen, stem cell growth factor project, biochemical, small-molecule microarray, fluorescence 635/667 (AID 1087); conditions: higher = more signal;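 note: score merges spot fluorescence at 667nm with spot signal to noise ratio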
[11] = tested on: PRMT1 (protein arginine N-methyltransferase 1); test: small molecules binding arginine methyltransferase PRMT1 – biochemical, small-molecule microarray, 635 nm fluorescence, primary screen (AID 1088); conditions: higher = more signal;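 note: binding of Prmt1 protein to compounds spotted on small-molecule microarray slides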
[12] = growth effects on S. cerevisiae YJM789 – YJM789 clinical isolate, OD600, 24 h, basal, primary screen (AID 1089); conditions: higher = more signal, called active from +8 up or from −8 down;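 note: growth of clinical yeast isolate S. cerevisiae YJM 789 seeded 1000 cells per well; test concentration not given here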
[13] = S. pombe growth modifiers, basal conditions – strain 972, OD600, 24 h, no modulator, primary screen (AID 1090);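 note: basal condition with compound alone and no growth modifier present; test concentration not given here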; conditions: S. pombe 972 growth, higher = more signal, called active from +8 up or from −8 down
[14] = budding yeast growth modifiers under rapamycin – strain BY4716, OD600, 96 h, primary screen (AID 1091); note: test concentration not given here; conditions: S. cerevisiae BY4716 + rapamycin, higher = more signal, called active from +8 up or from −8 down
[15] = target: Torsin-1A-interacting protein 2 (Homo sapiens) (UniProt Q8NFQ8); test: small molecules binding lysate-expressed LULL1 – cell lysate, human LULL1 lysate, 635/667 nm fluorescence, primary screen (AID 1092); conditions: small-molecule microarray, hLULL1 lysate binding, 635 nm fluorescence; higher = more signal;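 note: probe is lysate of COS7 cells overexpressing human LULL1; score merges per-feature 667 nm fluorescence with signal-to-noise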
[16] = optical density change of DRC41 E. coli – strain DRC41, OD650, 24 h, E. coli filamentation project, primary screen (AID 1093);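 note: MC1000 strain lacking acrAB efflux and sulA so SOS filamentation is blocked; test concentration not given here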; conditions: E. coli DRC41 growth, higher = more signal, called active from +8 up or from −8 down
[17] = probe aLefty2 binding to arrayed compounds – biochemical, biotinylated probe, 635/667 nm fluorescence, primary screen (AID 1094); conditions: small-molecule microarray, higher = more signal;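 note: score merges spot fluorescence near 667 nm with spot signal-to-noise ratio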
[18] = tested on: Noggin (protein binding on small-molecule microarray); test: small molecules binding Noggin protein – biochemical, 635/667 nm fluorescence, primary screen (AID 1095); conditions: 635 nm fluorescence, higher = more signal;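 note: score merges 667 nm feature fluorescence with signal to noise over triplicate slides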
[19] = target: Neurogenic locus notch homolog protein 3 (Homo sapiens) (UniProt Q9UM47); test: small molecules binding NOTCH3 protein – biochemical, 635/667 nm fluorescence, primary screen (AID 1096); conditions: small-molecule microarray, 635 nm fluorescence, higher = more signal
Neurogenic locus notch homolog protein 3 (Homo sapiens), sequence (Q9UM47 whole entry, looked up): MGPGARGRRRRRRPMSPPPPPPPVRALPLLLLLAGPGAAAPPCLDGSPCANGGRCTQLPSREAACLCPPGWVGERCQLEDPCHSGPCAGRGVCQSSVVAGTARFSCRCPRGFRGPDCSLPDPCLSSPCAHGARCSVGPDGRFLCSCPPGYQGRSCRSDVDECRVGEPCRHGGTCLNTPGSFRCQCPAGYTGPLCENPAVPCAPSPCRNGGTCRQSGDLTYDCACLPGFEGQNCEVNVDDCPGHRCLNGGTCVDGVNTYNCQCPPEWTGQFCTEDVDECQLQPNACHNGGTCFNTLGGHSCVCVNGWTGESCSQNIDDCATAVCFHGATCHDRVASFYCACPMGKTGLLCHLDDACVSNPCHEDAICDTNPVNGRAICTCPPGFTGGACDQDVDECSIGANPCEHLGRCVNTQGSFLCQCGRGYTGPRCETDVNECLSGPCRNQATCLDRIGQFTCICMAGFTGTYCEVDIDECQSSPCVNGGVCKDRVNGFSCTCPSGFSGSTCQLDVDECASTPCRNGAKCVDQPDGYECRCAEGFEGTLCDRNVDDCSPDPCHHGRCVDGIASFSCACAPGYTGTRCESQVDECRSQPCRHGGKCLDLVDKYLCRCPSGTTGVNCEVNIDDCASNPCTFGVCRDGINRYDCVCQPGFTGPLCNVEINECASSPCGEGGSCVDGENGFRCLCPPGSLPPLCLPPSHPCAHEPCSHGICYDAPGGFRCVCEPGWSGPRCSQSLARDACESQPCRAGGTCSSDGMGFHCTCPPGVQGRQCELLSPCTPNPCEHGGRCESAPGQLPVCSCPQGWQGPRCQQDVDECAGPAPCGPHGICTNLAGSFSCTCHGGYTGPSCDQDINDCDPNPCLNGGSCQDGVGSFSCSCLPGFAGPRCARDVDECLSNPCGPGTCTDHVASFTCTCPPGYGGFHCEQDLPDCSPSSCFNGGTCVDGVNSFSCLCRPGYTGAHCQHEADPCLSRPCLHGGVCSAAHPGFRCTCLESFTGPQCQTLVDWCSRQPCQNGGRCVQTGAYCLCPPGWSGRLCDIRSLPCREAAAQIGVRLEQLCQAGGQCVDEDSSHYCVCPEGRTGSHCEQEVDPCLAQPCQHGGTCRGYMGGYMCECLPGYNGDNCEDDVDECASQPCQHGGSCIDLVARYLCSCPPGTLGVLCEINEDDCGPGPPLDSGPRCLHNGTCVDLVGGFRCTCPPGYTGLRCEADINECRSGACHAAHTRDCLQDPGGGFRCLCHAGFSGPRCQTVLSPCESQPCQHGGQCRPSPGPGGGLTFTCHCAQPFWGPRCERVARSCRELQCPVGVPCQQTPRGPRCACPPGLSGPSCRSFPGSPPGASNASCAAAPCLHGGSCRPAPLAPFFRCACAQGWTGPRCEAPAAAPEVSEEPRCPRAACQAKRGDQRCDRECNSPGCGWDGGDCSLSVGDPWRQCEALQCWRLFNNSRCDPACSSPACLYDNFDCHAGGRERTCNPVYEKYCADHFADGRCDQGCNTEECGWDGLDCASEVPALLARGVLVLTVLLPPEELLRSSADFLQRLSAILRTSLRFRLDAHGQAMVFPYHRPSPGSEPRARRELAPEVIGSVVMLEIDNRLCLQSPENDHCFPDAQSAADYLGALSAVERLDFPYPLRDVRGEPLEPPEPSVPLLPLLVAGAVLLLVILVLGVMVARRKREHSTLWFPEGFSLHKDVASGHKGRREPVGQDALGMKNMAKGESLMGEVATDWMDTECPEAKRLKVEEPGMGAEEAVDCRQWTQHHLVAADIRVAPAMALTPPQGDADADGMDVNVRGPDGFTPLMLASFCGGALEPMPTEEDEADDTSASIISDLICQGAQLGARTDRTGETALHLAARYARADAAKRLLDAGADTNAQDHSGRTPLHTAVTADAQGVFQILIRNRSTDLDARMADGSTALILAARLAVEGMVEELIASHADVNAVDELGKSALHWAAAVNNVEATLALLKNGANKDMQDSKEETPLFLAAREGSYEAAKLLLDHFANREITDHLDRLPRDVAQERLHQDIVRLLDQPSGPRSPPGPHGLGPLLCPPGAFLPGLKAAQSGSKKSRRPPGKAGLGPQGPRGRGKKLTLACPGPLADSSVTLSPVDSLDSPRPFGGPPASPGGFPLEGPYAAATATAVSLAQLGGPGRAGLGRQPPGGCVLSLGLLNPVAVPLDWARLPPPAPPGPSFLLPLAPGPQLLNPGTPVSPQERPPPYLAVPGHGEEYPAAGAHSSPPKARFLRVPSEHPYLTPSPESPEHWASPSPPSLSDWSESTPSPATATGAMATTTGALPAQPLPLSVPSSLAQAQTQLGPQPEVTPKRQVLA

[20] = probe aEGFR binding to arrayed compounds – biochemical, biotinylated probe, 635/667 nm fluorescence, primary screen (AID 1097); conditions: small-molecule microarray, higher = more signal;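 note: probe is a biotinylated anti-EGFR antibody binding compounds printed on slides; score combines fluorescence near 667 nm and signal to noise of each spot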

Row | SMILES | composite z-score [1] | composite z-score [2] | composite z-score [3] | composite z-score [4] | composite z-score [5] | composite z-score [6] | composite z-score [7] | z-score [8] | composite z-score [9] | composite z-score [10] | composite z-score [11] | z-score [12] | z-score [13] | z-score [14] | composite z-score [15] | z-score [16] | composite z-score [17] | composite z-score [18] | composite z-score [19] | composite z-score [20]
1 | CN(C)C(=O)[C@@]1(CCC(=O)OC(C)(C)C)COC(c2ccc(OCCCO)cc2)=N1 | 0.0486 | 0.0295 | -0.0598 | 0.448 | 0.675 | 1.8 | 1.41 | -0.977 (inactive) | 0.267 | -0.189 | 1.32 | -0.321 (inactive) | -0.369 (inactive) | -0.501 (inactive) | 3.78 | 0.771 (inactive) | 0.112 | 0.74 | 0.0673 | -0.122
2 | COCCCNC(=O)[C@]1(CCS(=O)(=O)c2ccccc2)N=C(c2ccc(OCCCO)cc2)O[C@@H]1c1ccccc1 | -0.0225 | 1.05 | 0.124 | 0.786 | 1.57 | 2.12 | 1.22 | -1.91 (inactive) | 1.26 | -0.166 | 1.54 | -0.575 (inactive) | 0.127 (inactive) | 0.0389 (inactive) | 3.74 | 0.697 (inactive) | 0.255 | 0.712 | 1.11 | 0.141
3 | CN1C(=O)C2C=CC(C(O)C3CCCCC3)N(N(c3ccccc3)c3ccccc3)C2C1=O (stereo not given) | 1.61 | -0.277 | 0.182 | -0.122 | -0.112 | 1.12 | 0.659 | -0.158 (inactive) | 0.236 | -0.183 | 0.102 | 0.345 (inactive) | 1.25 (inactive) | 0.4 (inactive) | 2.5 | -0.989 (inactive) | 0.368 | -0.539 | -0.396 | 0.114
4 | CC(C)C[C@@H]1NC(=O)[C@@H]2C[C@H](C(=O)NCc3ccc(F)cc3)[C@H](c3ccc(O)cc3)N2C1=O | 0.454 | 0.0392 | -0.017 | 0.0187 | 0.245 | 0.346 | 1.16 | -0.331 (inactive) | -0.512 | -0.201 | 1.43 | -0.472 (inactive) | -0.352 (inactive) | -0.427 (inactive) | 2.96 | 0.549 (inactive) | 0.0137 | 0.479 | 0.365 | -0.178
5 | C[N+](C)(C)CCCCCCNC(=O)[C@@H]1C[C@@H]2C(=O)NCC(=O)N2[C@@H]1c1cccc(OCCO)c1 | -0.419 | 0.488 | -0.125 | -0.114 | 0.033 | 0.021 | 1.22 | 4.06 (inactive) | -0.0422 | -0.34 | 1.55 | -0.947 (inactive) | 0.0641 (inactive) | -0.683 (inactive) | 2.23 | 1.3 (inactive) | -0.207 | 1.49 | 1.1 | -0.0531
